Assay results as given in PubChem BioAssay (EPA / NIEHS).
Results filed as inconclusive are left out. Activity calls are given as the source filed them. Rule for the calls, unless noted: active = hit-call score of the fitted dose curve at least 0.9, where 1 is the maximum; inconclusive = response in the unintended direction; inactive = score below 0.9.

Experiments:
[1] = target: Bile acid receptor (Homo sapiens) (UniProt Q96RI1); test: OT_FXR_FXRSRC1_0480: Odyssey Thera (OT) 8-hour HEK293T Protein-Complementation Assay for Farnesoid X receptor/SRC-1 Co-activator (AID 2283383)
Procedure, shortened: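 Binding of FXR to coactivator SRC-1 was read as fluorescence from a reconstituted split reporter in HEK293T cells, 8 h after chemical addition. Only increases in signal versus DMSO were fit.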

[2] = target: Bile acid receptor (Homo sapiens) (UniProt Q96RI1); test: OT_FXR_FXRSRC1_1440: Odyssey Thera (OT) 24-hour HEK293T Protein-Complementation Assay for Farnesoid X receptor/SRC-1 Co-activator (AID 2283384)
Procedure, shortened: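 Protein-fragment complementation: FXR and SRC-1 fused to reporter fragments that reassemble on interaction, read by fluorescence intensity. Human HEK293T cells measured 24 h post-dose; positive-direction fit versus DMSO.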

[3] = target: Peroxisome proliferator-activated receptor gamma (Homo sapiens) (UniProt P37231); test: OT_PPARg_PPARgSRC1_1440: Odyssey Thera (OT) 24-hour Protein-Complementation Assay for Peroxisome Proliferator-activated Receptor Gamma/ SRC-1 Co-activator (AID 2283388)
Procedure, shortened: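 HEK293T cells transiently transfected with PPARg and SRC-1 fused via (Gly4Ser)2 linker to split Venus YFP fragments (IFP1/IFP2) were dosed 24 h; fixed, Draq5-stained, imaged at 488/635 nm; nuclear/cytoplasmic fluorescence ratio scored versus DMSO baseline, gain-of-signal.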

[4] = target: Retinoic acid receptor RXR-alpha (Homo sapiens) (UniProt P19793); test: OT_NURR1_NURR1RXRa_1440: Odyssey Thera (OT) 24-hour HEK293T Protein Complementation Assay for Nurr1/retinoid X receptor (RXR) (AID 2283386)
Procedure, shortened: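 Gain in fluorescence, fitted relative to DMSO, reflects Nurr1–RXRα association in HEK293T cells after 24 h dosing. Bait and prey are each linked to a reporter-protein fragment that reassembles on interaction.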

[5] = target: Peroxisome proliferator-activated receptor gamma (Homo sapiens) (UniProt P37231); test: OT_PPARg_PPARgSRC1_0480: Odyssey Thera (OT) 8-hour Protein-Complementation Assay for Peroxisome Proliferator-activated Receptor Gamma / SRC-1 Co-activator (AID 2283387)
Procedure, shortened: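 Read-out: 488 nm N/C fluorescence ratio from complemented Venus YFP fragments, ≥350 cells per image, gain-of-signal fitted against DMSO baseline. Fusions of PPARg/SRC-1 with IFP1/IFP2 expressed transiently in HEK293T; compounds applied 8 h.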

[6] = CEETOX_H295R_11DCORT: CeeTox H295R High-throughput Steroidogenesis Assay for 11-Deoxycortisol (11DCORT) (AID 2283432; active = hit-call score of the fitted dose curve at least 0.9, where 1 is the maximum; inactive = score below 0.9;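 for AC50: 11-deoxycortisol secreted into the medium measured by LC-MS/MS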); conditions: actives raise or lower the signal
Procedure, shortened: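 H295R cells; 10 uM forskolin prestim 48 h; compound in 0.1% DMSO 48 h; media extracted with MTBE; 11-deoxycortisol by LC-MS/MS, 7-point standard curve; gain/loss vs DMSO baseline; viability by MTT in same wells.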

[7] = CEETOX_H295R_OHPREG: CeeTox H295R High-throughput Steroidogenesis Assay for OH-Pregnenolone (OHPREG) (AID 2283434; active = hit-call score of the fitted dose curve at least 0.9, where 1 is the maximum; inactive = score below 0.9); conditions: actives raise or lower the signal
Procedure, shortened: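 Readout: HPLC-MS/MS of 17alpha-hydroxypregnenolone in medium after 48 h chemical exposure of H295R cells pretreated with forskolin. Values fitted bidirectionally relative to DMSO; chemicals reducing viability to 20–70% were retested after 10-fold dilution.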

[8] = CEETOX_H295R_OHPROG: CeeTox H295R High-throughput Steroidogenesis Assay for OH-Progesterone (OHPROG) (AID 2283435; active = hit-call score of the fitted dose curve at least 0.9, where 1 is the maximum; inactive = score below 0.9;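 for AC50: 17alpha-hydroxyprogesterone secreted into medium measured by HPLC-MS/MS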); conditions: actives raise or lower the signal
Procedure, shortened: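 Medium steroid levels read by LC-MS/MS after 48 h chemical treatment (0.1% DMSO) of human adrenal H295R cells that had been forskolin-primed (10 uM, 48 h). Gain or loss fitted against DMSO; MTT cytotoxicity checked per well.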

[9] = CEETOX_H295R_ANDR: CeeTox H295R High-throughput Steroidogenesis Assay for Androstenedione (ANDR) (AID 2283436; active = hit-call score of the fitted dose curve at least 0.9, where 1 is the maximum; inactive = score below 0.9;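 note: human H295R adrenal cells exposed for 48 h with androstenedione measured in medium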); conditions: actives raise or lower the signal
Procedure, shortened: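 Steroidogenesis in H295R adrenal cells after 48 h dosing; androstenedione quantified by LC-MS/MS, with DMSO as negative control and baseline for bidirectional curve fitting.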

[10] = CEETOX_H295R_CORTIC: CeeTox H295R High-throughput Steroidogenesis Assay for Corticosterone (CORTIC) (AID 2283437; active = hit-call score of the fitted dose curve at least 0.9, where 1 is the maximum; inactive = score below 0.9;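 note: corticosterone secreted into medium quantified by mass spectrometry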;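 for AC50: human H295R adrenal cells prestimulated with forskolin before chemical exposure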); conditions: actives raise or lower the signal
Procedure, shortened: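 Steps: seed H295R, adhere overnight; 10 uM forskolin 48 h; replace with chemical (0.1% DMSO) 48 h; extract medium with MTBE; quantify corticosterone by HPLC-MS/MS; score bidirectionally vs DMSO.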

Measured: AC50

Sequence of Bile acid receptor (Homo sapiens) (Q96RI1 whole entry, looked up, the tested form may be a part): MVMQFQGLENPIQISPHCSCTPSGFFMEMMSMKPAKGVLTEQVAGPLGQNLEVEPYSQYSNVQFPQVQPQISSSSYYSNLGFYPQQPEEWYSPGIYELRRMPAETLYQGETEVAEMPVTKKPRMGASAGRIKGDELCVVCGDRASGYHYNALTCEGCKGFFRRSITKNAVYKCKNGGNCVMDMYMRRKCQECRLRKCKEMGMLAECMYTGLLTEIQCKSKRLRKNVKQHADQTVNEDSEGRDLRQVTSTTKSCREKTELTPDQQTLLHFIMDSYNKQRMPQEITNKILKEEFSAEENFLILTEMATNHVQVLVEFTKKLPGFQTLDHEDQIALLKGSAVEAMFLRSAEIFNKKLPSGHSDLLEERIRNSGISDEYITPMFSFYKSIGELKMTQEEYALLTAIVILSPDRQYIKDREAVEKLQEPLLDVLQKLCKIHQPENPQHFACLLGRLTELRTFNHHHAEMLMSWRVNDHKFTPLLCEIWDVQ
Sequence of Retinoic acid receptor RXR-alpha (Homo sapiens) (P19793 whole entry, looked up, the tested form may be a part): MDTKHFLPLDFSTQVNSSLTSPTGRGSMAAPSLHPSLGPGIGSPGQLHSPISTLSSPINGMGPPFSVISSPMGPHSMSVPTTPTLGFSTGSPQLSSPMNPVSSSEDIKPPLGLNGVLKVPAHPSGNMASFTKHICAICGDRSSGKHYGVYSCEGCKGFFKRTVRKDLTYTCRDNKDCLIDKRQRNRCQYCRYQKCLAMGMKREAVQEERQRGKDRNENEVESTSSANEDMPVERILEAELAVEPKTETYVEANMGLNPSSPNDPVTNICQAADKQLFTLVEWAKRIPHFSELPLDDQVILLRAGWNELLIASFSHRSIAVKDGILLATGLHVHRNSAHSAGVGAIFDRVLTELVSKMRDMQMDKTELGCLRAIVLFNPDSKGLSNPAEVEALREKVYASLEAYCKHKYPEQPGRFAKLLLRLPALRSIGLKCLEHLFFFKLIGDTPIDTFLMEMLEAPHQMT
Sequence of Peroxisome proliferator-activated receptor gamma (Homo sapiens) (P37231 whole entry, looked up, the tested form may be a part): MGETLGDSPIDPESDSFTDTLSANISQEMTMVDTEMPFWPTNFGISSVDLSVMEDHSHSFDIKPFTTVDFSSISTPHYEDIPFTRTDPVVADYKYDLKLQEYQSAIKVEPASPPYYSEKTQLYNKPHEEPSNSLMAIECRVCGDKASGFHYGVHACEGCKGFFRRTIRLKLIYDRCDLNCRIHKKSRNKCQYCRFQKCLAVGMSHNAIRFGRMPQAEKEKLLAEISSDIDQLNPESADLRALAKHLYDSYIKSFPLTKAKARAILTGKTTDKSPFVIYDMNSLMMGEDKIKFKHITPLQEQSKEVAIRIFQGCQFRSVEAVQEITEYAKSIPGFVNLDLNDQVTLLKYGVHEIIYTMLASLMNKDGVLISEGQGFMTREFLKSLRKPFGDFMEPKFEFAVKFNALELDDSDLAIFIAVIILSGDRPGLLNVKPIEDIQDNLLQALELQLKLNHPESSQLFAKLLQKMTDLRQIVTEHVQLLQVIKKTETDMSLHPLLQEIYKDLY

COC(=O)C1CCC(C(=O)OC)CC1 (centres undefined)
inactive: [1] | [2] | [3]

CCCCCCOC(=O)c1ccccc1O
inactive: [1] | [2] | [4] | [3]

CCCCC(CC)COP(=O)(O)OCC(CC)CCCC (centres undefined)
inactive: [1]
active: [2] 71.8 µM | [5] 64.4 µM | [3] 67.8 µM

Cc1ccc(S(=O)(=O)NCl)cc1
inactive: [4] | [5] | [3]

C(=C(c1ccccc1)c1ccccc1)c1ccccc1
active: [1] 73.5 µM | [2] 76.8 µM | [4] 81.3 µM
inactive: [5] | [3]

CCCCCCC(C)OC(=O)CCCCC(=O)OC(C)CCCCCC (centres undefined)
inactive: [1] | [2] | [4] | [5] | [3]

[Co]
inactive: [1] | [2] | [4] | [5] | [3]

Cc1cccc(N(C)C)c1
inactive: [6] | [7] | [8] | [9] | [10]

CC(CCl)OP(=O)(OC(C)CCl)OC(C)CCl (centres undefined)
inactive: [1] | [2] | [3]

CC(C)OC(=O)c1ccccc1C(=O)OC(C)C
inactive: [1] | [2] | [4] | [5] | [3]

CC(Cc1ccc(O)c(O)c1)C(C)Cc1ccc(O)c(O)c1 (centres undefined)
active: [6] 79.6 µM | [8] 4.19 µM | [10] 12.7 µM
inactive: [4] | [3] | [7]

c1ccc(B(c2ccccc2)c2ccccc2)cc1
active: [6] 33.7 µM | [7] 15 µM
inactive: [1] | [2] | [4] | [5] | [3] | [8] | [10]

Nc1ccc(Oc2cccc(Oc3ccc(N)cc3)c2)cc1
inactive: [6] | [7]
active: [8] 2.87 µM | [10] 2.84 µM

C1COCCN1
inactive: [4]

CCCCCCS
inactive: [6] | [7] | [8] | [9] | [10]

CC(=O)Nc1ccc(N=Nc2cc(C)ccc2O)cc1
active: [6] 33.7 µM | [8] 16 µM | [9] 25 µM | [10] 25 µM
inactive: [7]

OC[C@@H](O)[C@@H](O)[C@H](O)[C@@H](O)CO
inactive: [4] | [5] | [3]

O=C(OCCOCCOCCOC(=O)c1ccccc1)c1ccccc1
inactive: [1] | [2] | [3]

Cc1cc(C)cc(O)c1
inactive: [4] | [5] | [3]

CCCCOc1ccc(N)cc1
inactive: [1] | [4] | [5] | [3]
active: [2] 36.9 µM

CN(C)Cc1ccccc1O
inactive: [2] | [4] | [3]

CCCCCCOC(=O)c1ccccc1
inactive: [1] | [5] | [3]

O=S(=O)(O)c1ccc2ccccc2c1
inactive: [1] | [2] | [4] | [5] | [3]

C#C[C@]1(O)CC[C@H]2[C@@H]3CCc4cc(OC)ccc4[C@H]3CC[C@@]21C
inactive: [5] | [3] | [6] | [7]
active: [1] 60.4 µM | [2] 46.8 µM | [4] 78.8 µM | [8] 7.82 µM

CNC(=S)NC
inactive: [1] | [2] | [5] | [3]

CC/C=C\CCOC(C)=O
inactive: [5] | [3]

CCN(Cc1cccc(S(=O)(=O)O)c1)c1ccc(C(=C2C=CC(=[N+](CC)Cc3cccc(S(=O)(=O)O)c3)C=C2)c2ccc(O)cc2S(=O)(=O)[O-])cc1
inactive: [4] | [5] | [3]
